Consider 44 sequences from article PMC7819943, “Rice protein-binding microarrays: a tool to detect cis-acting elements near promoter regions in rice”.

Over roughly 68,000 sequences, “fluorescence intensity (a.u.)” has its median near 9,100; the highest 2% begin near 16,000. What follows is part of a selection rich in the highest values, with near analogues and random picks from the rest.

Sequence of OsWRKY34 (Q0JBA9 entry or part of it): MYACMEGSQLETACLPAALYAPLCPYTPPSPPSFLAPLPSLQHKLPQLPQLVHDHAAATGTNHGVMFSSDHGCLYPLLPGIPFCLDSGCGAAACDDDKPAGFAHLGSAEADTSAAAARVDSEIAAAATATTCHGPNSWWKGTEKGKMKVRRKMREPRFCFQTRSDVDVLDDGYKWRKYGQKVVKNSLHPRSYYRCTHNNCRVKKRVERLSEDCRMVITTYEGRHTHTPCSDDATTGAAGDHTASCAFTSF

This assay addresses OsWRKY34 (Oryza sativa, UniProt Q0JBA9 1-250). In words: protein-binding microarray (RPBM); PBS, 2% BSA, 51.3 ng/ul salmon testes DNA, 50 uM zinc acetate, 200 nM TF, 25 C, 1 h; high values mean tight binding. Particulars: protein: recombinant; tags: N-terminal polyhistidine and DsRed monomer fusion (pET32a); label: CyDye5-dUTP incorporated in the synthesized complementary strand; 3' TTTTT single-stranded linker to array surface; dsDNA, one strand shown. A digest of the protocol: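 The binding signal is fluorescence intensity per array feature (arbitrary units). Readings came from an Axon 4000B scanner after a washed, 2% BSA-blocked, double-stranded custom Agilent array had been incubated for 1 h at 25 °C with 200 nM protein and 50 µM zinc acetate. The protein was a Ni–NTA-purified transcription factor fused N-terminally to polyhistidine and DsRed, expressed in E. coli BL21-CodonPlus.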
Regarding “GAGCGCGCGCGTTGGGCGGGAGGGGTTTGGTTGGTGAGCGCGGAGTCACCTAGTGCAG”, the binding signal is 11800 fluorescence intensity (a.u.). As to “GTTGAGGGACCCGCTGGATCTGGTTTTTGATTGAAGGATACGGAGTCACCTAGTGCAG”, the binding signal is 8800 fluorescence intensity (a.u.).

Take “GAGCGGGGCGGGGCTGCATTTGGCGTCGCGATGGACCTCACGGAGTCACCTAGTGCAG”: the binding signal is 12600 fluorescence intensity (a.u.). As for “TTTTGCCCTTTTTCTCTCGCCAGCTCGGACCCGTCGTGACCGGAGTCACCTAGTGCAG”, the binding signal is 8730 fluorescence intensity (a.u.). Take “GAAAAATCTTTCCAGTGGTAGTGTGTTGCTCTCGGCCTCGCGGAGTCACCTAGTGCAG”: the binding signal is 8320 fluorescence intensity (a.u.). On to “CTTACTCTCTCCGTCTCTAAATATTTGACGCCGTTGACTTCGGAGTCACCTAGTGCAG”, for which the binding signal was 12900 fluorescence intensity (a.u.). As to “CATCCGTATTTTAATGTATGACACCGTTGACTTTTCGACTCGGAGTCACCTAGTGCAG”, the binding signal is 19100 fluorescence intensity (a.u.). Turning to “ACTTTGATTGGGCTGGGTTCATATGAGATTAGGGGAAAAACGGAGTCACCTAGTGCAG”, the binding signal was 13500 fluorescence intensity (a.u.). For the sequence “CGTCGGGGTTGGGGTTGGGGCTGGGGCCGGCGCCGACGCCCGGAGTCACCTAGTGCAG”, the binding signal was 13400 fluorescence intensity (a.u.). To “TACCGTCGTGCTCCATCAATTCCATCTCCACGTGTTATTGCGGAGTCACCTAGTGCAG” belongs 10900 fluorescence intensity (a.u.); to “TAGATCAATACTGCCTAACGAACTTTTTTTTTTTTTTACGCGGAGTCACCTAGTGCAG”, 16400 fluorescence intensity (a.u.). For the sequence “ACGGTGCCGAACGAGCTTGGGGATGGGGACGGCGGCGGGGCGGAGTCACCTAGTGCAG”, the binding signal is 10200 fluorescence intensity (a.u.). Regarding “GTATTGAGGGCTTAATCGTGGTCGTGGGATATTATTTCATCGGAGTCACCTAGTGCAG”, the binding signal is 8390 fluorescence intensity (a.u.). For “CGCTCCTCGCGGCCGCCGCCGCCGCCTCCCTCCTCGCCTTCGGAGTCACCTAGTGCAG”, the binding signal is 8660 fluorescence intensity (a.u.). Turning to “AATAGCCTCGTCCCTGTAAACTCCCAATCCCTTTTTAAAACGGAGTCACCTAGTGCAG”, the binding signal was 8420 fluorescence intensity (a.u.). In the case of “CATATATTGGTGTTGTGTGTGGGTGGGTGGGGCGGTGCTTCGGAGTCACCTAGTGCAG” it was 30900 fluorescence intensity (a.u.). For the sequence “TGCGGCCCACCTTTGCTTCTTCGTTGACTTTCTTGCCGTCCGGAGTCACCTAGTGCAG”, the binding signal is 26900 fluorescence intensity (a.u.). On to “TTTGACACCGTTGACTTTTTTAAACATGTTTAACTGTTCGCGGAGTCACCTAGTGCAG”, for which the binding signal is 33900 fluorescence intensity (a.u.). Consider “TATATTTTAATATTTTAATGTATGACGTCGTTGACTTTTTCGGAGTCACCTAGTGCAG”, for which the binding signal was 13800 fluorescence intensity (a.u.). To “GTATTTAATTAGCTCCTCGTCTTGTTCTGCTAAGCTACTACGGAGTCACCTAGTGCAG” belongs 9460 fluorescence intensity (a.u.); to “TTCATCCCCTAACCCTTTCTTTGTTCATCTTGTTCTTCCTCGGAGTCACCTAGTGCAG”, 9970 fluorescence intensity (a.u.); to “GCTTGCTTTGTCACATGCAGTTTTACACCTTTTATTTCTCCGGAGTCACCTAGTGCAG”, 10400 fluorescence intensity (a.u.). With “TATAATTTTGTGCTAATATGCATTTTCCTTGTTTTGTTTACGGAGTCACCTAGTGCAG”, the binding signal is 11300 fluorescence intensity (a.u.). Turning to “ATCACAATAGTAACTATACTCTACAATCCATGGTTTCTTACGGAGTCACCTAGTGCAG”, the binding signal was 8960 fluorescence intensity (a.u.). As to “CCTTGGGCTGTTTTACCATGGTTTTTGCACACGTGGATGACGGAGTCACCTAGTGCAG”, the binding signal is 10100 fluorescence intensity (a.u.).

Consider “CTGACATGCGTCGCCATTGACTTTCGCCGCCGCCGCCGCGCGGAGTCACCTAGTGCAG”, for which the binding signal was 9140 fluorescence intensity (a.u.).

As to “GTCACCATCAAAATAGCTTCATATCTTCCCTGGAAATTTTCGGAGTCACCTAGTGCAG”, the binding signal was 8160 fluorescence intensity (a.u.). With “TGTAGTAATTGGGTATCTTCATCATTTGTCCTAAAAAAGTCGGAGTCACCTAGTGCAG”, the binding signal is 8080 fluorescence intensity (a.u.). “CCACTTTAGATCCCAAATTATATATGGTCGAGTTCTTTTCCGGAGTCACCTAGTGCAG”: the binding signal is 9470 fluorescence intensity (a.u.). “CGCAACCCCAAGCACTGGTGTTCTACATTCAATCAATCATCGGAGTCACCTAGTGCAG”: the binding signal was 38500 fluorescence intensity (a.u.). Regarding “ACATCCATCCACTCAACCCATTCTACCGTATTAAGCCAATCGGAGTCACCTAGTGCAG”, the binding signal is 8192 fluorescence intensity (a.u.). “ATCATCGTTCACCCGCATTTCATCTACTTCAATCTACATTCGGAGTCACCTAGTGCAG”: the binding signal was 9810 fluorescence intensity (a.u.). Consider “GAAGTTAGGGTTTGAGGGTTTGGTTCCGGAGGGTAGGGTCCGGAGTCACCTAGTGCAG”, for which the binding signal is 9850 fluorescence intensity (a.u.). Consider “CTGGTTCGGGAATTTCTGGGTGTATAGGGAAATAATTTATCGGAGTCACCTAGTGCAG”, for which the binding signal is 8060 fluorescence intensity (a.u.). Regarding “GATAGGGTTAGCAGGGTGGGAAAATATATTTATTATAGTTCGGAGTCACCTAGTGCAG”, the binding signal was 18700 fluorescence intensity (a.u.).

For the sequence “ACGGCCTAGTTTTGGTTGAAGTTTTTGGTAGGGGTTAGTTCGGAGTCACCTAGTGCAG”, the binding signal is 12300 fluorescence intensity (a.u.). Take “TCGTGGTGGTGGTGGTGGTGGAAGTTAGGGTTTGAGGGTTCGGAGTCACCTAGTGCAG”: the binding signal is 17300 fluorescence intensity (a.u.). “TCTATTTTATAATCGGTGTGTTTGACTGGTATTTTTTAGCCGGAGTCACCTAGTGCAG”: the binding signal was 8930 fluorescence intensity (a.u.). As to “GATAGGGTTAGGGATGGATAGGGTTTCCTTGAGGGTAGTTCGGAGTCACCTAGTGCAG”, the binding signal is 16400 fluorescence intensity (a.u.). For the sequence “TGAGTGGTGGGAGGAGTTAGCAAGTGGTTTGACCGTGGTTCGGAGTCACCTAGTGCAG”, the binding signal is 11800 fluorescence intensity (a.u.). To “AGGGGCGGAACTGGGTAGGCAGGGTGGGTTATATTTGAGCCGGAGTCACCTAGTGCAG” belongs 10500 fluorescence intensity (a.u.); to “AGGGTGGGTTATATTTGAGCTGGTTAGCAAAAACTATAATCGGAGTCACCTAGTGCAG”, 17900 fluorescence intensity (a.u.). To “TCCGGTTCGTTATTTTTATTTTTCTCAGGGAAAAAAAATCCGGAGTCACCTAGTGCAG” belongs 8060 fluorescence intensity (a.u.).

As for “TAGGGTTTGGATGGATAGGGTATATGAGGGTAATTTAGGCCGGAGTCACCTAGTGCAG”, the binding signal was 8450 fluorescence intensity (a.u.).
